Measurements taken from the OligoGym collection.

target: COG2; assay: pooled miR-30 sensor sort-seq; sequence = guide strand; conditions: shRNA
Also: reference of the scale not given here.

Row | Sequence | sensor-assay potency score (higher = more potent)
1 | ATCGACATCGAAATCTTCCTTC | 0.744
2 | TCATCTGACCAACACCTCCTAA | -1.05
3 | TTGACAAACACAGAGTATCGTG | -0.356
4 | TTCCACTTCTTATTGAAGCTGT | 0.407
5 | TTGTTTGAGCTTATCCTTGTGT | 0.0501
6 | TTAATCTCTTTACACTAGCCTG | -1.22
7 | TTGTCGTCGTCGCTCATGCCAC | -1.52
8 | TTCTGTGGCAATTCTCTCCAAA | -0.386

target: COL16A1; assay: as above; conditions: shRNA

Row | Sequence | sensor-assay potency score (higher = more potent)
9 | TTGAAACAGATACCACGTCTTC | -0.641
10 | TTGAAGGCCAGGCAATCCGGGG | -1.21
11 | TTGACTTCCAGGGATATCTGTG | -0.154
12 | TGAACCTCTTGATTTCATCATA | -1.14
13 | TTGAACTCCTGGTAGACCGGGT | 0.285
14 | TCGAACACAGTCATTGCCCCGT | -0.664
15 | TTCTCTGCCAATCTGACCAGGG | -0.174
16 | TTGTCTGATGAACCTCTTGATT | -1.11
17 | ATGCAGGACACAAAGTCGCCAT | -0.876
18 | TTCCAATTTGAGTCCTTCCTGC | 0.311
19 | TGTAGTAAGCCATTCTCTCATC | -0.613
20 | TAGACCTTGCCTTCAGACTGTG | 0.244
21 | TCTTGTCTGATGAACCTCTTGA | 0.162
22 | ATTTTAATGATCTCTTGTCTGA | -0.577
23 | TTAATGATCTCTTGTCTGATGA | -0.576
24 | TTGGTAAGGATCCCAGTTCTGC | -0.831
25 | TTGCGGATCTTCTTGATGGCAG | -0.676
26 | TGGTTTGCCACAGTCACCCTTA | -0.19
27 | TTTCTTCAGCAGTAGTGTCAGC | -0.871
28 | AAGTGTGACATTGCTGTCCCGG | -0.502
29 | TTTAATGATCTCTTGTCTGATG | -0.368
30 | TTTTAATGATCTCTTGTCTGAT | -0.328
31 | ATCTCTTGTCTGATGAACCTCT | -0.329
